The target of this test is dTDP-4-dehydrorhamnose reductase (Mycobacterium tuberculosis (strain ATCC 25618 / H37Rv)) + dTDP-4-dehydrorhamnose 3,5-epimerase (Mycobacterium tuberculosis (strain ATCC 25618 / H37Rv)) (UniProt P9WH09+P9WH11). Description: M. tuberculosis RmlC/RmlD coupled enzyme inhibitors, primary screen, biochemical, compound mixtures, 384-well, from 1536-well plates (AID 1533). To be noted: RmlC+RmlD coupled enzyme assay, percent inhibition, primary screen in compound mixtures, stronger effect = higher value.
Chain of dTDP-4-dehydrorhamnose reductase (Mycobacterium tuberculosis (strain ATCC 25618 / H37Rv)) + dTDP-4-dehydrorhamnose 3,5-epimerase (Mycobacterium tuberculosis (strain ATCC 25618 / H37Rv)) (P9WH09 whole entry, looked up): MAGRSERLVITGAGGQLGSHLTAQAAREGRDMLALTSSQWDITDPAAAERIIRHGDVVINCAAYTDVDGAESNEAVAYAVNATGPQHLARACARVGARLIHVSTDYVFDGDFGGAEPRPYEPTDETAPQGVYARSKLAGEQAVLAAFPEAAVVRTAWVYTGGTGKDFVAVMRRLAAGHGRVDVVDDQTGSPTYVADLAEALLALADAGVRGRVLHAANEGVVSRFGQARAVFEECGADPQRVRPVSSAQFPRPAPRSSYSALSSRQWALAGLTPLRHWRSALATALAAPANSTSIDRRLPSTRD
Chain of dTDP-4-dehydrorhamnose reductase (Mycobacterium tuberculosis (strain ATCC 25618 / H37Rv)) + dTDP-4-dehydrorhamnose 3,5-epimerase (Mycobacterium tuberculosis (strain ATCC 25618 / H37Rv)) (P9WH11 whole entry, looked up): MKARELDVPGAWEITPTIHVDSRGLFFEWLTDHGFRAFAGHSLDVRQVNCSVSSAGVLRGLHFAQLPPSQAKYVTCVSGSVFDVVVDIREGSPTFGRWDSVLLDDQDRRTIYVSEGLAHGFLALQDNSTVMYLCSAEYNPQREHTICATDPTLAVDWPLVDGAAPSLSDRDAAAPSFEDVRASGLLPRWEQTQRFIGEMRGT

[1] abbreviates: measured here: mean retest inhibition, at 5.5 µM.

Molecules are shown by their SMILES. Among all 160,000 compounds or so, about 45 (0.03%) were called active. Rule as the data show it: active = inhibition mostly above about 34% (no sharp cut-off); inconclusive = no clear call, values can overlap the other calls; inactive = mostly below about 22%. Shown is part of a subset that was picked to be rich in actives.

By inhibition is commonly meant the drop in the measured response relative to a control, in per cent.

Take `CCCCc1nnc(NC(=O)CSc2nc(N)cc(=O)[nH]2)s1`: the inhibition (at 3.6 µM) was -1.44% (inactive).

Regarding `N#C/C(=C(\O)C(F)(F)F)c1nnc2n1CCCCC2`, the inhibition was 31.1% (inactive) (at 3.6 µM) and -1.52% under setting [1].

As to `Cc1ccc(/C=N/NC(=O)CSc2ccccn2)o1`, the inhibition was 70% (inactive) (at 3.6 µM) and -5.62% under setting [1].

On to `COc1cc(CN2CCNC(=O)C2CC(=O)NCCc2ncccc2C)cc(OC)c1` (stereo not given), for which the inhibition (at 3.6 µM) was -11.4% (inactive).

Turning to `CN1CCN(c2ncc3c(n2)CC(c2ccccc2F)CC3=O)CC1` (stereo not given), the inhibition (at 3.6 µM) is 2.14% (inactive).

Turning to `C=CCc1cccc2cc(C(=O)NC3CCCC3)c(=O)oc12`, for the setting “at 3.6 µM”, the inhibition is 3.42% (inactive).

For `COc1ccc(C)cc1NC(=O)c1ccc(-c2ccc(C(C)=O)cc2)o1`, where the note is “at 3.6 µM”, the inhibition is 6.7% (inactive).

Turning to `OC(c1ccccc1)C(CN1CCOCC1)c1ccccc1` (stereo not given), the inhibition (at 3.6 µM) is 7.15% (inactive).

For the compound `O=C(NCc1ccncc1)NC12CC3CC(CC(C3)C1)C2`, the inhibition (at 3.6 µM) was 4.57% (inactive).

With `CCOC(=O)CNC(=O)CSc1ccc2nnc(-c3cccnc3)n2n1`, for the setting “at 3.6 µM”, the inhibition is -13.1% (inactive).

As to `O=C(O)CCc1nc2cc(Cl)ccc2n(Cc2ccccc2)c1=O`, the inhibition (at 3.6 µM) was -4.14% (inactive).

As for `O=C1COc2ccc(C(=O)COC(=O)C3CC(O)CN3S(=O)(=O)c3ccc(Cl)cc3)cc2N1` (stereo not given), where the note is “at 3.6 µM”, the inhibition is -2.3% (inactive).

For the compound `NS(=O)(=O)c1ccc(NC(=S)NC(=O)c2cccc(Br)c2)cc1`, for the setting “at 3.6 µM”, the inhibition was 4.21% (inactive).

Take `Cc1ccc(NNC(=O)C2CCC2)cc1C`: the inhibition (at 3.6 µM) was -0.66% (inactive).

`O=C1/C(=C/c2coc3ccc(O)cc3c2=O)SC(=S)N1c1ccccc1`: for the setting “at 3.6 µM”, the inhibition was -8.54% (inactive).

On to `CCOC(=O)COc1nc(C)cc(C(F)(F)F)c1C#N`, for which the inhibition (at 3.6 µM) was 2.06% (inactive).

For `CC(C)OCCCNC(=O)c1ccc(C2SCC(=O)N2Cc2ccco2)cc1` (stereo not given), the inhibition (at 3.6 µM) was 1.23% (inactive).

With `O=C1C2C3C=CC(C3)C2C(=O)N1c1ccc(S(=O)(=O)Nc2nccs2)cc1` (stereo not given), the inhibition (at 3.6 µM) was -2.55% (inactive).

In the case of `O=S(=O)(c1ccccc1)N1CN(Cc2ccc(F)cc2)c2nc3ccccc3nc21`, the inhibition (at 3.6 µM) is -11.9% (inactive).

For `O=C(Nc1ccccc1)Nc1ccc(C(F)(F)F)cn1`, for the setting “at 3.6 µM”, the inhibition was -12.1% (inactive).

Regarding `O=S(=O)(Nc1ccc(OC(F)(F)F)cc1)c1cccc2nonc12`, the inhibition (at 3.6 µM) is 4.95% (inactive).

As for `COC(=O)c1sc(SC)c(S(=O)(=O)C(C)C)c1N/N=C(\C#N)S(=O)(=O)c1ccccn1`, the inhibition (at 3.6 µM) was 26.5% (inactive).

Turning to `CCc1cccc(NC(=O)CCNS(=O)(=O)c2cccc3nonc23)c1`, where the note is “at 3.6 µM”, the inhibition is -2.17% (inactive).

Consider `Cn1c(SCC(=O)c2ccc(F)cc2)nnc1-c1ccccn1`, for which, where the note is “at 3.6 µM”, the inhibition was -3.85% (inactive).

In the case of `CCN1CCc2nc(NC(=O)c3cc(F)c(F)cc3Cl)sc2C1`, the inhibition (at 3.6 µM) was -6.97% (inactive).

Regarding `CCOc1ccc(NS(=O)(=O)c2cc(C)c(C)cc2C)cc1`, the inhibition (at 3.6 µM) is -11.4% (inactive).

As for `CCOc1ccc2nc(NCCNC(=O)C(C)(C)C)c(C)cc2c1`, the inhibition (at 3.6 µM) was -1% (inactive).

Consider `COCCSc1nnc(NC(=O)c2cc(OC)c(OC)cc2[N+](=O)[O-])s1`, for which the inhibition (at 3.6 µM) was 15.5% (inactive).

In the case of `Cn1nccc1NC(=O)Nc1ccc(OC(F)(F)F)cc1`, under “at 3.6 µM”, the inhibition is -2.41% (inactive).

Turning to `CN(CC(=O)Nc1ccccc1F)CC(=O)Nc1ccccc1Br`, the inhibition (at 3.6 µM) is 27.7% (inactive).

In the case of `Cc1cc(Nc2ccc(N3CCOCC3)cc2)c2cccc(C)c2n1`, the inhibition reads like this: (at 3.6 µM) 35.8% (inactive); under setting [1], -6.33%.

Take `CCn1c2ccccc2c2cc(NC(=O)Nc3ccc([N+](=O)[O-])cc3C)ccc21`: the inhibition (at 3.6 µM) was 14.1% (inactive).

As to `COc1ccc(CCN2C(=O)N(c3ccc(OC)cc3)C(=O)C2CC(=O)Nc2ccc(OC)cc2)cc1` (stereo not given), the inhibition (at 3.6 µM) was -9.07% (inactive).

Take `CCc1cccc(CC)c1NC(=S)Nc1ccc2cn[nH]c2c1`: under “at 3.6 µM”, the inhibition is -7.83% (inactive).

As to `Cc1cc(=O)oc2cc(OCCC[n+]3ccccc3)ccc12`, under “at 3.6 µM”, the inhibition is 2.56% (inactive).

Regarding `Cc1ccc(SCc2c(C(=O)N/N=C/C3CC=CCC3)nnn2-c2nonc2N)cc1` (stereo not given), for the setting “at 3.6 µM”, the inhibition is 9.89% (inactive).

For the compound `Cn1nc(C(C)(C)C)c([N+](=O)[O-])c1C(N)=O`, the inhibition (at 3.6 µM) was 11.8% (inactive).

Take `N/C(=N\OC(=O)CCCC(=O)O)c1ncc(C(F)(F)F)cc1Cl`: the inhibition (at 3.6 µM) was 2.53% (inactive).

With `C/C(=N\NC(=O)c1nc(C)cc(C)n1)c1ccccc1`, the inhibition (at 3.6 µM) is -2.86% (inactive).

As for `CN1CCc2nc(SC(C(=O)O)c3ccccc3)c(C#N)c(-c3cccs3)c2C1` (stereo not given), the inhibition (at 3.6 µM) is -14.8% (inactive).

Take `COc1cccc(CNn2cn[nH]c2=S)c1OCc1ccccc1`: the inhibition (at 3.6 µM) was -3.37% (inactive).

As to `Oc1cccc2ccc(/C=C/c3ccc(Br)s3)nc12`, the inhibition (at 3.6 µM) was -11.7% (inactive).

`C/C(=N\NC(=S)NCc1ccccc1)C1CCCCC1`: the inhibition (at 3.6 µM) was 5.23% (inactive).

On to `CN(CCC1CCOCC1)Cc1cn[nH]c1-c1ccc(-c2ccccc2)cc1`, for which the inhibition (at 3.6 µM) was 9.21% (inactive).

On to `O=C(c1ccc(=O)oc1)N1CCC(C(O)(c2ccccc2)c2ccccc2)CC1`, for which the inhibition (at 3.6 µM) is 7.4% (inactive).

Take `O=[N+]([O-])C(=c1ccc2c(c1)N1C3=C(CCCC3)CC3CCCCC31N=2)[N+](=O)[O-]` (stereo not given): the inhibition (at 3.6 µM) was -9.85% (inactive).

With `COc1ccccc1P(=O)(c1ccccc1)c1ccccc1NC(C)=O` (stereo not given), the inhibition (at 3.6 µM) was 40.9% (inactive) and the inhibition under setting [1] was determined as -18.2%.

`C/C(CCc1ccccc1)=N\NC(=O)c1ccc(CN2CCOCC2)cc1`: the inhibition (at 3.6 µM) was 6.96% (inactive).

As to `Cc1cc(C)c(NC(=O)CN2C(=O)NC(Cc3ccccc3)C2=O)c(C)c1` (stereo not given), the inhibition by setting is: (at 3.6 µM) 43.2% (inactive); under setting [1], 7.39%.

For `CCOC(=O)C1(Cc2cccc(OC)c2)CCN(C(C)CC(C)(C)O)CC1` (stereo not given), the inhibition (at 3.6 µM) was 7.5% (inactive).

Values taken from PubChem BioAssay AID1533 (PCMD, 2009).
